Assay outcomes from PubChem BioAssay.
Shown are actives, neighbours in structure and some others; about 2.8% of the full set was active somewhere.
WRN helicase inh: qHTS for Inhibitors of WRN Helicase; WRN helicase unwinding, fluorescent forked duplex, kinetic; 360,000 compounds, 0.46% hits; Bifunctional 3'-5' exonuclease/ATP-dependent helicase WRN (Homo sapiens), Q14191; Potency, µM (highest dose often 114 µM), for the others: at the top dose activity change, negative = inhibition, most hits filed as inhibitors; further: potency means the concentration at half of the fitted maximal effect; on the % scale 0 is the no-effect control and ±100 the full control effect; nearly all actives have a fitted effect of over 55% in size
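WRN at 20 nM final was preincubated with compound for 15 min at room temperature; reaction started with 100 nM forked duplex oligonucleotide carrying fluorophore and quencher plus 2 mM ATP (final). Unwinding followed kinetically by red fluorescence (ex 525/em 598 nm).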
Pol iota inh: qHTS for Inhibitors of Polymerase Iota; 390,000 compounds, 1% hits; Potency, µM (doses to about 115 µM), for inactives: at the highest dose activity, negative = inhibition, usual class: inhibitors; DNA polymerase iota (Homo sapiens), Q9UNA4; Pol iota fluorescent replication assay, 10 min; further: potency means the concentration at half of the fitted maximal effect
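Pol iota at 10 nM preincubated 15 min with compounds at room temperature; reaction started with fluorescent substrate, 50 nM final. Fluorescence read kinetically at 0 and 10 min; buffer-only wells as negative control.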
PI5P4Ka inh: qHTS for Inhibitors of phosphatidylinositol 5-phosphate 4-kinase (PI5P4K); Phosphatidylinositol 5-phosphate 4-kinase type-2 alpha (Homo sapiens), P48426; max response, %; AID 652105, 2013; 330,000 compounds, 1.2% hits; PI5P4Kalpha enzyme, ADP-Glo luminescence, 60 min; active compounds read low; active means max response of -50% or lower; inconclusive means between -30% and -50%; inactive means -30% or higher; further: value at the top dose of about 77 µM; on the % scale 0 is the no-effect control and ±100 the full control effect
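Quantitative HTS of the MLSMR library against PI5P4Kalpha with substrate. ATP added last at 5 microM final; room temperature, 60 minutes. Remaining ATP depleted, ADP converted and read as luminescence.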
POLB inh: qHTS Assay for Inhibitors of DNA Polymerase Beta | P06746 | Pol beta primer extension/strand displacement, fluorescence kinetic | AID 485314, 2010 | 340,000 compounds, 1.3% hits | Potency, µM (highest dose often 114 µM), for the others: at the top dose activity change, negative = inhibition, usual class: inhibitors; further: potency means the concentration at half of the fitted maximal effect; on the % scale 0 is the no-effect control and ±100 the full control effect
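Homogeneous kinetic assay of primer extension and strand displacement by 10 nM Pol beta, preincubated 15 min at room temperature with compound before 50 nM substrate (final) was added. Read at 0 and 10 min; four-parameter Hill fit.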
POLH inh: qHTS for Inhibitors of Polymerase Eta; recombinant Pol eta, fluorescent DNA replication assay; AID 588591, 2011; 390,000 compounds, 1.2% hits; Potency, µM (series often up to 114 µM), without a hit: at the top dose activity change, negative = inhibition, usual class: inhibitors; further: potency means the concentration at half of the fitted maximal effect; on the % scale 0 is the no-effect control and ±100 the full control effect
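Fluorescent replication assay: 50 nM final substrate added after a 15 min room-temperature compound preincubation with 10 nM enzyme. Signal taken at 0 min and again at 10 min.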
Pol kappa inh: qHTS for Inhibitors of Polymerase Kappa; AID 588579, 2011; purified Pol kappa, fluorescent DNA synthesis assay, 10 min; 400,000 compounds, 0.53% hits; DNA polymerase kappa (Homo sapiens), Q9UBT6; Potency, µM (doses to about 107 µM), inactives show top-dose activity, negative = inhibition, actives largely listed as inhibitors; further: potency means the concentration at half of the fitted maximal effect; on the % scale 0 is the no-effect control and ±100 the full control effect
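50 nM final substrate added after 15 min RT preincubation of 10 nM Pol kappa with compound; fluorescence read at 0 and 10 min.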
An asterisk follows results filed as active; ? = inconclusive; / = no result shown; ! = a repeat was not active; [ ] = another dose, or the depositor's remark. Unless noted, the call rests on the fitted dose curve; in most records, active means well fitted curve in the direction sought with a large enough effect; inconclusive means small, poorly fitted or top-dose-only effect, or another doubt; inactive means no such curve, though single readings can be large; an effect the other way counts as inactive or inconclusive.

SMILES | WRN helicase inh | Pol iota inh | PI5P4Ka inh | POLB inh | POLH inh | Pol kappa inh
COc1ccc(/C=C2/C(=O)N(Cc3ccccc3)N=C2C)cc1 | -33.7%[57.1 µM] | 22.4µM* | 9.7 | 70.2% | -18.4% | -2.7%
CSc1ncc(Cl)c(C(=O)Nc2c(C(=O)c3ccc(C)c(F)c3)oc3ccccc23)n1 | / | 1.8% | / | 9.9% | -14.9% | 11.1%
CCOC(=O)c1c(C)sc(-c2c(-c3cc(C)ccc3C)[nH]c3c2c(=O)n(C)c(=O)n3C)c1O | / | ? | / | 5.62µM* | ? | -22.7%
O=C(CNC(=O)c1cc(Cl)nc2ccccc12)Nc1ccccc1Br | 3.6% | 21.5% | 5.8 | / | -1.7% | -14.0%
CCN(CC1CCCO1)C(=O)CCc1nnc(CCc2ccccc2)o1 (centres undefined) | -5.0% | / | 0.4 | / | -4.0% | /
O=C1c2ccccc2C(=O)N1c1cccc(-c2csc(Nc3ccc4c(c3)OCO4)n2)c1 | / | / | / | 28.2µM* | / | /
O=C1Nc2cc(Cl)ccc2Oc2cc(Oc3ccccc3)ccc21 | / | -5.7% | / | 0.3% | -8.5% | -2.7%[60.1 µM]
CN(C)c1ccc(/C=C/c2c[n+](C)cc3ccccc23)cc1 | / | -12.4% | / | / | / | -19.4%
Cc1cc(C(=O)N/N=C/c2ccc3c(c2)OCO3)c(C)o1 | -0.4% | 96.9% | 0.8 | 1.2% | -15.7% | -0.4%
Cc1ccc(C(=O)O/N=C(\N)c2ccc(Br)cc2)cc1 | -2.0%[57.1 µM] | 89.1µM* | 9.7 | ? | -21.9% | -22.8%
COc1cccc(NC(=O)CSc2nnc3c(n2)[nH]c2ccc(C)cc23)c1 | -3.4% | 7.1% | 0.2 | 10.9% | -8.7% | -3.7%
CCN(CC)C(=O)CSc1nc2sc3c(c2c(=O)n1CCOC)CCC3 | -3.1% | 12.8% | 1.4 | 8.5% | -1.1% | -21.9%
CCOC(=O)c1[nH]c2ccccc2c1NC(=O)c1c(F)cccc1F | / | -24.4% | / | 58.1% | -11.4% | -6.6%
COc1cccc(/C=N/NC(=O)c2ccc(COc3ccc(Cl)cc3Cl)o2)c1 | -3.2% | 6.3% | -14.0 | 8.3% | -2.3% | -3.2%
Cc1cc(C(O)c2ncc(-c3ccccc3)[nH]2)ccc1F (centres undefined) | 2.5% | / | 0.2 | / | / | /
COc1cc(/C=N\NC(=O)c2ccc(-c3ccccc3)cc2)cc(OC)c1O | -10.7%[11.6 µM] | 31.6µM* | -9.4 | 25.1µM* | ? | ?
O=C(N/N=C/c1ccc2c(c1)OCO2)c1cccs1 | -12.5% | -6.7% | -1.5 | 12.7% | -6.5% | -17.7%
Cc1ccc(-c2csc(NC(=O)c3ccc([N+](=O)[O-])o3)n2)cc1 | 2.9% | -6.6% | -15.5 | 1.0% | 79.4µM* | 0.5%
CN(C)c1ccc(N=Nc2ccc(S(N)(=O)=O)cc2)cc1 | -18.9% | 20µM* | -15.8 | ? | ? | -36.0%
O=C1C(=Cc2ccc(Br)o2)C(=O)c2ccccc21 | 8.91µM* | 1.12µM* | -85.5* | 1.41µM* | 0.794µM* | ?
COC(=O)/C=C1\S/C(=N/NC(=O)c2ccccc2)NC1=O | 9.1% | 14.6% | -16.6 | 37.8% | -7.4% | 0.0%
COC(=O)c1ccc(NC(=O)CSc2nc3cc4ccccc4cc3[nH]2)cc1 | / | -1.0% | / | 0.9% | 5.3% | -8.0%
COc1ccc2c(=O)c3c(=O)n(-c4ccc(C)cc4)c(-c4ccccc4)nc3oc2c1 | / | / | / | 26.6% | / | /
O=C1C(c2ccc(F)cc2)N(CCc2ccccc2)C(=O)CN1C1CCCCCC1 (centres undefined) | / | -0.2% | / | 13.6% | -19.9% | -7.6%[60.1 µM]
O=C1NC(=S)SC1=Cc1ccccc1C(=O)O | -8.8% | / | -77.6* | / | / | /
SMILES | WRN helicase inh | Pol iota inh | PI5P4Ka inh | POLB inh | POLH inh | Pol kappa inh
C/C(=C\c1ccc(C(=O)O)cc1)c1ccc2c(c1)C(C)(C)CCC2(C)C | 0.8% | 31.6µM*! | 31.6 | ? | ? | ?
Cc1c(Cl)cccc1NC(=O)Cn1cccc1 | 1.5% | 9.1% | / | 5.3% | 7.7% | 1.6%
N#Cc1c(-c2ccco2)nc(SCC(=O)Nc2cccc(Cl)c2)[nH]c1=O | ? | ? | / | 56.2µM* | ? | -16.1%
O=S(=O)(c1ccc(F)cc1)N1CCC(Oc2cccc(C(F)(F)F)c2)CC1 | / | -0.4% | / | -13.0% | 2.2% | -7.7%
CCC(C(=O)NCc1ccco1)n1nc(-c2ccc(OC)cc2)ccc1=O (centres undefined) | -6.5%[11.6 µM] | ? | ? | 44.7µM* | ? | ?
C[N+]1(C)CCC(=C2c3ccccc3CC(=O)c3sccc32)CC1 | 1.9%[11.6 µM] | 15.8µM* | / | 7.94µM* | -5.7% | -5.9%
CCN(C(=O)Cn1nc(C)c([N+](=O)[O-])c1C)c1c(N)n(Cc2ccccc2)c(=O)[nH]c1=O | -6.9% | 20.6% | -7.5 | / | -6.5% | -11.3%
COCCN1C=C2C(=O)C(C)(OC(=O)c3cccs3)C(=O)C=C2C=C1CCCC(=O)OC (centres undefined) | 7.8% | ? | -3.8 | 2.9% | -6.3% | -17.3%
NC(=O)c1ccc2[nH]ccc2c1 | / | / | / | / | / | 7.2%[60.1 µM]
COc1ccc(CCN2C(=O)c3ccccc3C2c2nnnn2-c2c(C)cccc2C)cc1OC (centres undefined) | 2.8% | / | -2.8 | / | / | /
O=c1c2cc(F)ccc2sn1-c1ccccc1Cl | 3.4% | / | -84.0* | / | 0.4% | /
CCOC(=O)c1cc2c(=O)n3ccccc3nc2n(Cc2ccco2)c1=NC(=O)c1cccc(Br)c1 | / | 39.8µM* | / | 22.4µM* | 1.1% | 2.2%[60.1 µM]
c1ccc(-c2nc(-c3ccco3)n3ccccc23)cc1 | -23.7% | -6.4% | ? | 35.5µM* | ? | -8.0%
N/C(=N\OC(=O)c1ccc(Cl)cc1Cl)c1ccccn1 | -0.1% | -1.4% | -11.4 | -11.6% | -9.9% | -28.0%
CCOC1=C/C(=C/c2c(N)n3nc(CC(=O)N4CCCCC4)sc3nc2=O)C=CC1=O | -8.0%[11.6 µM] | ? | -66.0* | -29.3% | ? | ?
Cc1ccc(-c2nc3ccccc3[nH]2)cn1 | 8.3% | 26.4% | -0.5 | 7.9% | -16.2% | 3.2%
Cc1nnc2c(N3CCN(c4ccccc4F)CC3)nc3ccc(C(=O)c4ccccc4)cc3n12 | / | 17.5% | / | -0.3% | -0.6% | 3.0%
COc1cc(/C=N/NC(N)=O)cc([N+](=O)[O-])c1O | -29.6%[57.1 µM] | 13.4% | -55.7* | ? | 50.1µM* | ?
Oc1nc(Nc2cccc(Cl)c2)sc1/C=C1\C=Nc2ccccc21 | -30.6% | -6.2% | -61.6* | ? | -10.4% | -0.2%
C[n+]1c(/C=C/c2ccc(N)cc2)sc2ccccc21 | / | ? | / | / | / | -19.7%
CCN1CCCC1CNCc1cccc(OC)c1OCc1ccccc1F (centres undefined) | -0.5%[57.1 µM] | 89.1µM* | / | 1.6% | -0.8% | -1.9%
CCOc1c(O)ccc(/C=C2\SC(=S)NC2=O)c1[N+](=O)[O-] | -9.0%[11.6 µM] | 12.6µM* | -101.1* | 20µM* | 25.1µM* | ?
CNS(=O)(=O)c1cccc(C(=O)OCC(=O)c2ccc[nH]2)c1 | -33.3% | 39.8µM* | -61.6* | / | 44.7µM* | -42.1%
